{"source": "PubChem BioAssay AID1240", "about": "(Sanford-Burnham Center for Chemical Genomics, 2008)", "note": "The campaign covered roughly 50,000 compounds. About 800 (1.6%) showed an effect of 50% or more. Only a selection was taken, and strong results are over-represented in it overall."}
{"target": "Bcl-2-like protein 10 (Homo sapiens) (UniProt Q9HD36)", "sequence (Q9HD36 whole entry, looked up)": "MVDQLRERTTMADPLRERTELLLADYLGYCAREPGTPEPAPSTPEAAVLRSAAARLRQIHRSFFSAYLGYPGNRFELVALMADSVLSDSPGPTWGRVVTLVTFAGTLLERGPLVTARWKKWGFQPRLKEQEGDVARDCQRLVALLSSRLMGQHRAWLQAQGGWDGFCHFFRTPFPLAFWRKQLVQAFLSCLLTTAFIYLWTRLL", "assay": "Phenotype converters, Bcl-B/TR3 peptide binding displacement, primary biochemical FP (AID 1240);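 also: 0% = Bcl-B with tracer peptide and DMSO and 100% = tracer peptide lacking Bcl-B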", "settings": "GST-Bcl-B / FITC-TR3 peptide fluorescence polarization; stronger effect = higher value; compound at 3.75 mg/L", "units": {"displacement": "%"}}
{"compound": "Cc1cccc(-c2cc(NC(=O)c3ccc(Br)cc3)n[nH]2)c1", "displacement": 9.4}
{"compound": "N/C(=N\\c1nc2ccccc2o1)NC(=O)c1ccccc1", "displacement": -10.3}
{"compound": "COC(=O)c1ccc(-n2c(C)cc(/C=C3\\C(=O)NC(=O)N(c4ccc(OC)cc4)C3=O)c2C)cc1", "displacement": 115}
{"compound": "Cc1cc(/C=C2/SC(=O)NC2=O)c(-c2ccccc2)n1-c1ccccc1", "displacement": -9.6}
{"compound": "CC(C)(C)c1cc(C(=O)N/N=C/C=C/c2ccccc2)n[nH]1", "displacement": -9.5}
{"compound": "COc1ccc(C2/C(=C(\\O)c3ccc(C)cc3)C(=O)C(=O)N2c2nncs2)cc1", "note": "(stereo not drawn)", "displacement": 13.6}
{"compound": "CCc1ccc(OCC(=O)Nc2ccc(O)c(-c3nc4cc(C)ccc4o3)c2)cc1", "displacement": 7.4}
{"compound": "Cc1cc(N2C(=O)NC(=O)/C(=C\\C=C\\c3ccco3)C2=O)ccc1Br", "displacement": -3.7}
{"compound": "Cc1cccc(NC(=O)CN(c2ccc(C(C)C)cc2)S(=O)(=O)c2ccccc2)c1", "displacement": 2.4}
{"compound": "CC(C)C1=NN2C(=N)/C(=C/c3ccc(-c4cccc([N+](=O)[O-])c4)o3)C(=O)N=C2S1", "displacement": 173}
{"compound": "CCOC(=O)C1=C(C)N=c2s/c(=C\\c3ccc4c(c3)OCO4)c(=O)n2C1c1ccc(C)cc1", "note": "(stereo not drawn)", "displacement": -7.1}
{"compound": "Cc1cc(C)c(-n2c(O)c(/C=C3\\C=Nc4ccccc43)c(=O)[nH]c2=O)c(C)c1", "displacement": -4.1}
{"compound": "Cc1cc(NCCCN(C)C)n2c(nc3ccccc32)c1C#N", "displacement": -13.5}
{"compound": "COc1ccc(/C=C2\\C(=O)NC(=S)N(c3cccc(Br)c3)C2=O)c(OC)c1", "displacement": -0.7}
{"compound": "O=C1c2ccccc2C(=O)c2c1c(Cl)c(Cl)c(Cl)c2N1CCCC1", "displacement": 8}
{"compound": "Cc1cc(C)nc(NS(=O)(=O)c2ccc(N/C=C\\C(=O)c3ccc4ccccc4c3)cc2)n1", "displacement": 14.7}
{"compound": "Cc1csc(/C(C#N)=C/c2sccc2C)n1", "displacement": -12}
{"compound": "COC(=O)C1=NN(C(=O)c2ccccc2)C(O)(C(C)(C)C)C1", "note": "(stereo not drawn)", "displacement": -3.6}
{"compound": "CC(=O)Nc1ccc(S(=O)(=O)Nc2ccc(C(=O)Nc3nccs3)cc2)cc1", "displacement": 7.5}
{"compound": "Cc1cc(C)cc(N2C(=O)NC(=O)/C(=C\\c3ccc(Cl)cc3)C2=O)c1", "displacement": 16.4}
{"compound": "CC1=C(C#N)c2nc(N)c(C#N)c(C)c2/C1=C\\c1ccc(C)o1", "displacement": -4.4}
{"compound": "CC1=NN(c2ccc(S(N)(=O)=O)cc2)C(=O)/C1=C\\c1ccc(-c2ccc(C)c(Cl)c2)o1", "displacement": 4}
{"compound": "C/C(=N\\OC/C(O)=C(\\C#N)c1nc2ccccc2[nH]1)c1ccc(Br)cc1", "displacement": 46.6}
{"compound": "Cc1ccccc1OCCn1cc(C=C2C(=O)NC(=S)NC2=O)c2ccccc21", "displacement": 6.1}
{"compound": "CCOC(=O)C1=C(C)N=c2s/c(=C\\c3ccc(OCC)cc3)c(=O)n2C1c1ccccc1", "note": "(stereo not drawn)", "displacement": -1}
{"compound": "CCSc1nnc2c(n1)OC(c1ccc(C(=O)O)cc1)Nc1ccccc1-2", "note": "(stereo not drawn)", "displacement": 9.9}
{"compound": "CCCOc1ccc(N2C(=O)CC(NCc3cccnc3)C2=O)cc1", "note": "(stereo not drawn)", "displacement": 1.7}
{"compound": "COc1cc(/C=c2\\sc3nc4ccccc4n3c2=O)cc(Cl)c1OCc1ccccc1Cl", "displacement": 2.3}
{"compound": "COCC(=O)Nc1ccc2ccccc2c1", "displacement": -2.7}
{"compound": "COc1ccc(/C=C/C(=O)NCCc2c[nH]c3ccccc23)cc1OC", "displacement": -5}
{"compound": "CCCCCOC(=O)C1=C(C)NC(=O)NC1c1ccc(Br)cc1", "note": "(stereo not drawn)", "displacement": 8.5}
{"compound": "O=C(CCN1C(=O)/C(=C\\c2cccs2)SC1=S)Nc1ccccc1C(=O)O", "displacement": 19.8}
{"compound": "Cc1cc(C)cc(OCC(=O)N2CCN(c3ccc([N+](=O)[O-])cc3)CC2)c1", "displacement": -3.5}
{"compound": "O=C(CSCC(=O)Nc1cccc(C(F)(F)F)c1)Nc1ccccc1", "displacement": -10.4}
{"compound": "O=C1NC(=O)N(c2ccccc2)C(=O)/C1=C\\c1ccc(-c2cccc([N+](=O)[O-])c2)o1", "displacement": 39.3}
{"compound": "O=C1C2ON(c3ccccc3)C(c3ccccc3)C2C(=O)N1Cc1ccccc1", "note": "(stereo not drawn)", "displacement": 5.9}
{"compound": "CCOC(=O)C1=C(C)N=c2s/c(=C\\C=C\\c3ccco3)c(=O)n2C1c1ccc(OC)cc1", "note": "(stereo not drawn)", "displacement": 63.9}
{"compound": "CN(C)/C=C/C=C1C(=O)OC(C)(C)OC1=O", "displacement": 0.3}
{"compound": "CCOC(=O)/C=C/C(=O)Nc1sc(C)c(C)c1C(N)=O", "displacement": -2}
{"compound": "COc1ccc(C(CC(=O)c2ccc(C)cc2)Nc2ccc(I)cc2)cc1OC", "note": "(stereo not drawn)", "displacement": -7}
{"compound": "COc1ccc(/C=C2/N=C(c3ccc(Br)cc3)OC2=O)cc1", "displacement": 99.4}
{"compound": "O=C(Nc1ccccc1[N+](=O)[O-])c1ccccc1Cl", "displacement": 8.4}
{"compound": "O=C1c2ccccc2-c2c(NC3CCCCC3)c(=O)[nH]c3cccc1c23", "displacement": 150}
{"compound": "Cn1c(=O)n(C)c2cc(/C=C(\\C#N)c3nn(-c4ccccc4)c(N)c3C#N)ccc21", "displacement": 92.9}
{"compound": "CN(C)Cc1c(O)ccc2cc(-c3nc4ccccc4s3)c(=O)oc12", "displacement": 110}
{"compound": "COc1cc([N+](=O)[O-])ccc1-c1ccc(/C=C2\\C(=O)NC(=S)N(c3ccc(Cl)cc3)C2=O)o1", "displacement": 16.2}
{"compound": "COC(=O)C1=C(C)N(c2ccc(C)c(C)c2)/C(=C\\c2ccc(OCC(=O)Nc3ccccc3OC)cc2)C1=O", "displacement": 68}
{"compound": "COc1ccc(OCC(O)CN(C)S(=O)(=O)O)cc1", "note": "(stereo not drawn)", "displacement": -6.7}
{"compound": "O=C(N/N=C/c1cc(Cl)ccc1OCc1c(F)cccc1Cl)c1cccnc1", "displacement": -2}
{"compound": "O=C1c2cccc3c(N4CCCCC4)ccc(c23)C(=O)N1c1ccc(Cl)cc1", "displacement": 5.7}
{"compound": "O=C1CCCC2=C1C(c1ccc([N+](=O)[O-])cc1)C1=C(CCCC1=O)N2c1ccc(Cl)cc1", "displacement": 17.8}
{"compound": "CC(C)OP(=O)(OC(C)C)C(Nc1ccc(Br)cc1)c1ccc(O)cc1", "note": "(stereo not drawn)", "displacement": -13.8}
{"compound": "O=C(Nc1cccc(-c2nc3cc(Cl)ccc3o2)c1)c1ccc2c(c1)OCCO2", "displacement": 105}
{"compound": "COC(=O)c1cc(Nc2nc3ccccc3nc2NS(=O)(=O)c2ccccc2)ccc1Cl", "displacement": 158}
{"compound": "O=C1c2ccccc2-c2onc3ccc(N4CCCCC4)c1c23", "displacement": 145}
{"compound": "COc1ccc(C(=O)Nc2cccc(S(N)(=O)=O)c2)cc1", "displacement": -5.8}
{"compound": "O=c1c(C=NCc2cccs2)c(C(F)(F)F)[nH]n1-c1nc2ccccc2s1", "displacement": -13.8}
{"compound": "CCN1C(=O)/C(=C\\c2cn(CCOc3ccccc3)c3ccccc23)SC1=S", "displacement": 20.9}
{"compound": "CC(NC(=O)c1ccc(F)cc1)C1CC1", "note": "(stereo not drawn)", "displacement": 4.6}
{"compound": "O=c1ccc([N+](=O)[O-])ccc1Nc1ccccn1", "displacement": 58.1}
{"compound": "Cc1cccc(-c2noc(-c3cccc([N+](=O)[O-])c3C)n2)c1", "displacement": 78.9}
{"compound": "Cc1ccc(C(=O)NNC(=O)c2ccc3ccccc3c2O)cc1", "displacement": 20.5}
{"compound": "O=C(NCc1ccccc1)c1nn2c(c1Cl)NC(c1ccc(Cl)cc1)CC2C(F)(F)F", "note": "(stereo not drawn)", "displacement": 1.1}
{"compound": "COc1ccc(CN(C)C(=O)c2cccc(C(=O)N(C)Cc3ccc(OC)cc3)c2)cc1", "displacement": 10.7}
{"compound": "COC(=O)c1ccc(NC(=O)CC(c2ccccc2)c2ccccc2)cc1", "displacement": -0.2}
{"compound": "COc1cc(/C=C2/SC(=S)N(CC(=O)N3CCOCC3)C2=O)cc(OC)c1OC", "displacement": 13.2}
{"compound": "O=C1NC(=O)C(=Cc2ccc(-c3cccc(Br)c3)o2)C(=O)N1", "displacement": 81.1}
{"compound": "N#C/C(=C/c1ccc(I)o1)c1ccc(Cl)cc1", "displacement": -24.1}
{"compound": "Cc1cc(C)cc(-n2c(O)c(/C=C3\\C=Nc4ccccc43)c(=O)[nH]c2=O)c1", "displacement": 71.2}
{"compound": "C/C(=N\\N1CCN(c2ccccc2)CC1)c1ccc(F)cc1", "displacement": -8.7}
{"compound": "CCOC(=O)C1=C(C)N=c2s/c(=C\\C=C\\c3ccccc3)c(=O)n2C1c1ccc(OC(C)=O)cc1", "note": "(stereo not drawn)", "displacement": 16.9}
{"compound": "COc1cc(/C=C2/SC(=S)N(C)C2=O)ccc1OCc1cccc2ccccc12", "displacement": 6.6}
{"compound": "COC(=O)c1c(C)oc2ccc(OCc3c(F)cccc3Cl)cc12", "displacement": 91}
{"compound": "O=C(Cc1ccccc1)Nc1ccc(Cl)c(-c2nc3cc(Cl)ccc3o2)c1", "displacement": -37.9}
{"compound": "COc1cc(Br)cc(/C=C(\\C#N)C(=O)NC2CCCCC2)c1O", "displacement": -5.3}
{"compound": "Cc1c(/C=C2\\C(=O)NC(=O)N(c3ccc(Cl)cc3)C2=O)c2ccccc2n1C", "displacement": 104}
{"compound": "CCOC(=O)C1=C(C)N=c2s/c(=C/c3ccc(F)cc3)c(=O)n2C1c1cccc([N+](=O)[O-])c1", "note": "(stereo not drawn)", "displacement": 7.1}
{"compound": "CCOc1ccc(Cc2c(C)nc3c(C)cccc3c2Cl)cc1", "displacement": -5.7}
{"compound": "CCOc1ccccc1N(CC(=O)NC1CCCCC1)S(=O)(=O)c1ccccc1", "displacement": 10.8}
{"compound": "CN1/C(=C\\C=N\\Nc2ccc([N+](=O)[O-])cc2)C(C)(C)c2ccccc21", "displacement": -4.6}
{"compound": "O=C(O)CCC(=O)Nc1ccc(CC(=O)O)cc1", "displacement": 21.4}
{"compound": "CCOC(=O)N1CCN(C(=O)Nc2ccc3nc4c5ccccc5c5ccccc5c4nc3c2)CC1", "displacement": 22.4}
{"compound": "O=[N+]([O-])c1ccc(-n2ncnc2-c2ccc(F)cc2)cc1", "displacement": 10.5}
{"compound": "COc1ccc(NC(=O)c2ccccc2NC(=O)c2ccc(C)cc2)cc1", "displacement": -10.2}
{"compound": "CC(=O)NC1=NC(=O)/C(=C\\c2ccc(Br)o2)S1", "displacement": 1.4}
{"compound": "O=C(Nc1ccccc1)Nc1nnc(Cc2cccc(Br)c2)s1", "displacement": 1.9}
{"compound": "Cc1ccc(C)c(S(=O)(=O)Nc2ccc(Cl)cc2)c1", "displacement": 9}
{"compound": "CCOc1ccc(C(=O)Nc2cccc3nsnc23)cc1Br", "displacement": 78.2}
{"compound": "O=C(CN1C(=O)/C(=C/c2cccc(Br)c2)SC1=S)Nc1ccccn1", "displacement": 69}
{"compound": "Cc1ccc(C(=O)/C=C/c2ccc(-c3ccc(Cl)cc3)o2)cc1", "displacement": 17.9}
{"compound": "O=C(Nc1ccc2c(c1)OCCO2)c1ccc(Br)cc1", "displacement": -0.2}
{"compound": "Cc1c(C=O)c(=O)oc2c3c4c(cc12)CCCN4CCC3", "displacement": 148}
{"compound": "C/C(=N\\N=C1\\NC(=O)C(CC(=O)Nc2ccc(Cl)cc2Cl)S1)c1ccc(Cl)cc1", "note": "(stereo not drawn)", "displacement": 15.5}
{"compound": "COc1ccc(N(CC(=O)NC(C)c2ccccc2)S(=O)(=O)c2ccccc2)cc1", "note": "(stereo not drawn)", "displacement": 5.7}
{"compound": "CCCOc1cccc(NC(=O)c2c(-c3ccccc3)noc2C)c1", "displacement": -5.5}
{"compound": "O=c1oc(-c2ccco2)nc2ccc(Cl)cc12", "displacement": 13.6}
{"compound": "COc1ccc(-n2nnnc2C(Cl)(Cl)c2nnnn2-c2ccc(OC)cc2)cc1", "displacement": 5.8}
{"compound": "CCOC(=O)C1=C(C)NC(=O)NC1c1cc(OC)c(OC)c(OC)c1", "note": "(stereo not drawn)", "displacement": 9.3}
{"compound": "Cc1cccc(N/C=C/C(=O)c2ccc(Cl)cc2)c1", "displacement": -2.2}
{"compound": "CCOC(=O)C1=C(C)N=c2s/c(=C\\c3c[nH]c4ccccc34)c(=O)n2C1c1cccc(OC)c1", "note": "(stereo not drawn)", "displacement": 32.8}
{"compound": "CC(NC(=O)c1ccccc1)C12CC3CC(CC(C3)C1)C2", "note": "(stereo not drawn)", "displacement": 39.3}
{"compound": "COc1ccc(OC)c(/C=C2\\SC(N3CCCC3)=NC2=O)c1", "displacement": -16.2}
{"compound": "CCN(CC)c1ccc(/C=C2\\C(=O)NC(=O)N(c3ccc(OC)cc3)C2=O)c(OC)c1", "displacement": 10}
{"compound": "COc1ccccc1N1C(=O)c2cccc3c(N4CCN(C)CC4)ccc(c23)C1=O", "displacement": 157}
{"compound": "O=C1C(=C/C=C/c2ccccc2)C(=O)c2ccccc21", "displacement": 75}
{"compound": "COc1ccccc1NC(=O)CCN1C(=O)S/C(=C/c2ccc(OC)c(OC)c2)C1=O", "displacement": 34.6}
{"compound": "COc1ccc(-n2c(O)c(C=NCc3ccc(F)cc3)c(=O)[nH]c2=O)cc1", "displacement": 12.4}
{"compound": "COc1ccc(N2C(=O)NC(=O)/C(=C/c3ccc(-c4cccc([N+](=O)[O-])c4)o3)C2=O)cc1", "displacement": -12.5}
